This note sets out measurements from PubChem BioAssay.

In general, inhibition refers to the change of the read-out against control, counted positive when it falls.

Assay [1] can be described thus: inhibitors of TNFa-induced NFkB p65 translocation, primary screen, imaging, HUVEC, MLSMR starter and 10KST1 sets (AID 438;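 active = inhibition above 20% together with a positive visual image hit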;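 note: compound added about 3h40 before a 20 min TNFalpha stimulation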;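 for inhibition: signal is the nuclear over cytoplasmic p65 intensity ratio per well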). Conditions: HUVEC TNFa-induced p65 nuclear translocation; cell count: measured here: nuclei count (cytotoxicity indicator), at 2.08 µM; inhibition: at 2 µM, stronger effect = higher value, 0% TNFa-plus-vehicle, 100% no-TNFa wells.
The nature of assay [2]: reduction of polyQ htt aggregates in cells – imaging, exon1htt(103Q)mCFP cells, high-content imaging, primary screen (AID 483).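 For nuclei count: percent of the per-plate median nuclei count of sample wells.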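 Note: compound exposure lasted 3 days before fixation.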 To be noted: exon1htt(103Q)mCFP cell line, aggregate imaging, at 2 µM; inhibition of aggregation: stronger effect = higher value; nuclei count: measured here: cell count, toxicity.
Assay [3] in a line: endothelial E-selectin expression blockers – imaging, HUVEC, immunofluorescence, MLSMR starter and 10KST1 sets, primary screen (AID 487;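 active = visually confirmed hit in the image check and inhibition above 20%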;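 for inhibition: signal is fraction of cell area covered by stained E-selectin grains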;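 for nuclei count: 100% = median nuclei count of all wells on the same plate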). To be noted: HUVEC TNFalpha-induced E-selectin immunofluorescence imaging, at 2 µM; inhibition: stronger effect = higher value; nuclei count: measured here: cell number, toxicity.
Assay [4] deals with Voltage-gated potassium channel subunit beta-2 (Rattus norvegicus) (UniProt P62483). Briefly: inhibitors of rat Kvbeta2 reductase activity – biochemical, NADPH fluorescence, primary screen (AID 622;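 active = fluorescence slope higher than the sample average by over 3 SD, cut at about -0.22 in these data, passing the limit was not always enough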;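 note: slope of raw intensity against log time taken from 70 to 1610 s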). Conditions: recombinant KvBeta, 4-cyanobenzaldehyde reduction, at 10 µM, stronger effect = higher value.
Assay [5] shares this target. Put plainly: enhancers of rat Kvbeta2 NADPH turnover – biochemical, NADPH fluorescence, primary screen (AID 623;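 active = NADPH fluorescence slope more negative than the mean of all samples by about 3 SD, 99.7% confidence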;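 note: fluorescence intensity change per second fitted from 20 to 320 s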). To be noted: Recombinant KvBeta, NADPH fluorescence decrease slope, 10 min; at 10 µM; stronger effect = lower value.
Assay [6] deals with Alpha-2C adrenergic receptor (Homo sapiens) (UniProt P18825). Briefly: compounds altering alpha2C-coupled GIRK flux – cell-based, HEK293 alpha2C/GIRK1/2, thallium flux, primary screen (AID 624;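 active = fluorescence slope after compound addition differing from the mean of all screened samples at 99.7% confidence, in either direction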;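 note: slope of fluorescence ratio to pre-addition baseline per second over 15 to 24 s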). To be noted: thallium flux BTC fluorescence, at 10 µM, actives lie on both sides.
Assay [7] is described as follows: blockers of RIG-like receptor reporter activation – cell-based, Sendai virus stimulus, luciferase, 10K MLSCN set, TLR/RLR signaling modifier project, primary screen (AID 602276;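 active = inhibition at or above 50% at 10 µM; inactive = inhibition below 50%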;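 note: firefly luciferase from ISG56 promoter only with Renilla not read in this screen; 0% = Sendai virus plus DMSO and 100% = medium plus DMSO without virus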). Conditions: HEK293 RL24 IRF3 luciferase reporter, at 10 µM, stronger effect = higher value.
Assay [8] can be described thus: TLR3 IRF3 reporter activation blockers – cell-based, poly I:C stimulus, luciferase, 10K MLSCN set, primary screen (AID 602277;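 active = inhibition of the reporter signal at or above 50%; inactive = inhibition below 50%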). Conditions: HEK293-TLR3 RL24 IRF3 luciferase reporter, at 10 µM, stronger effect = higher value. (In general: A reporter such as luciferase makes a cellular process visible.)

Activity calls are given as the source filed them.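 Rule for the calls, unless noted: active = visual image review flags a hit and inhibition of aggregation exceeds 20%; inconclusive = visual hit but inhibition at or below 20%; inactive = no hit on visual image review.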

Chain of Voltage-gated potassium channel subunit beta-2 (Rattus norvegicus) (P62483 whole entry, looked up): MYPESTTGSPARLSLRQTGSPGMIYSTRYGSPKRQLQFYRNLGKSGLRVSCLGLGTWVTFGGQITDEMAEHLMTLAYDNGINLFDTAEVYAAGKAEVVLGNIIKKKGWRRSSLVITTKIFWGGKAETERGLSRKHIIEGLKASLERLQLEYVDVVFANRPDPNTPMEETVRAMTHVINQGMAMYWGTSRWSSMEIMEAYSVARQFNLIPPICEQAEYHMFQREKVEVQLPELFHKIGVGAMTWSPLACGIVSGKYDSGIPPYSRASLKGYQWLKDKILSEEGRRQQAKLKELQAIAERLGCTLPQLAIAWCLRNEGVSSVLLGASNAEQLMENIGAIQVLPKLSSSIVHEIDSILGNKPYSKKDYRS
Chain of Alpha-2C adrenergic receptor (Homo sapiens) (P18825 whole entry, looked up): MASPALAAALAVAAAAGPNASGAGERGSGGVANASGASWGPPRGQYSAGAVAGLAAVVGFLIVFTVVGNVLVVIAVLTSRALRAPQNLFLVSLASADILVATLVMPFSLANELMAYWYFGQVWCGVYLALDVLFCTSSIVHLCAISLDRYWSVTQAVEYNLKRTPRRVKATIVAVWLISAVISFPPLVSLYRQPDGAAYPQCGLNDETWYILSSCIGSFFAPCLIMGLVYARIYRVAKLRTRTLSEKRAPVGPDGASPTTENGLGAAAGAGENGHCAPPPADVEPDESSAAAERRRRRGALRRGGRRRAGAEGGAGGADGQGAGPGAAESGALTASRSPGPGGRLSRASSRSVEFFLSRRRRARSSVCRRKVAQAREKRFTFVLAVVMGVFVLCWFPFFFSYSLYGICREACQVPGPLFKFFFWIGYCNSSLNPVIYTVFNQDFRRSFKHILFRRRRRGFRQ

In the case of `CC1CCN(c2nc3c(c(=O)[nH]c(=O)n3C)n2CCSc2ncccn2)CC1`, the cell count in assay [1] is 548. Moreover, the inhibition in assay [1] was 0.8% (inactive); in assay [3], -15.9% (inactive); in assay [7], 8.83% (inactive); in assay [8], 24.8% (inactive). Besides, in assay [2], the inhibition of aggregation was -8.6% (inactive). In addition, the values for the nuclei count in assay [2] and in assay [3] were 83.9% and 118%, respectively. In assay [4], the fluorescence slope is -0.43 (inactive). The NADPH fluorescence slope in assay [5] is -8.7e-05 (inactive). Moreover, in assay [6], the slope was 0.00584 (inactive).

On to `C=C(C)Cn1c(-c2ccccc2)nc2ccccc21`, for which, in assay [1], the cell count came out at 326. Further, the inhibition in assay [1] was -5.5% (inactive); in assay [3], -17.6% (inactive); in assay [7], 14.4% (inactive); in assay [8] it was 2.46% (inactive). Besides, the inhibition of aggregation in assay [2] is -4.2% (inactive). The nuclei count in assay [2] was 113%; in assay [3], 104%. For the same compound, in assay [4], the fluorescence slope is -0.512 (inactive). In assay [5], the NADPH fluorescence slope is -5.5e-05 (inactive). In addition, the slope in assay [6] was 0.00476 (inactive).

`COCCCNC(=O)Cn1cc2c(n1)CCC(C)C2` (centres undefined): the cell count in assay [1] is 767. Moreover, the inhibition is -6.1% (inactive) in assay [1], -27.6% (inactive) in assay [3], 4.22% (inactive) in assay [7] and 12.1% (inactive) in assay [8]. Further, the inhibition of aggregation in assay [2] was -6% (inactive). For the same compound, the nuclei count in assay [2] turned out to be 104%; in assay [3], 121%. Further, in assay [4], the fluorescence slope was -0.652 (inactive). Further, in assay [5], the NADPH fluorescence slope is 2.7e-06 (inactive). For the same compound, the slope in assay [6] is 0.00615 (inactive).

For the compound `c1coc(CN2CN=C(Nc3nc4ccccc4s3)NC2)c1`, in assay [1], the cell count amounted to 604. For the same compound, the inhibition in assay [1] is -1.5% (inactive); in assay [3] it was 13.3% (inactive); in assay [7] it was -12.9% (inactive); in assay [8], -7.25% (inactive). For the same compound, the inhibition of aggregation in assay [2] was -13.8% (inactive). Also, the nuclei count was determined as 106% in assay [2] and 109% in assay [3]. In addition, in assay [4], the fluorescence slope is -0.357 (inactive). Also, the NADPH fluorescence slope in assay [5] was -2.5e-05 (inactive). The slope in assay [6] is 0.00455 (inactive).

Take `CC1CCN(CCc2nc3cc(NS(=O)(=O)c4ccc(F)cc4)ccc3n2C)CC1`: the cell count in assay [1] was found to be 392. For the same compound, the inhibition in assay [1] is 6.1% (inactive); in assay [3] it was -31.1% (inactive); in assay [7] it was 5.27% (inactive); in assay [8], 16% (inactive). In assay [2], the inhibition of aggregation is 13.2% (inactive). The nuclei count in assay [2] was 97.6%; in assay [3], 106%. Besides, in assay [4], the fluorescence slope is -0.5 (inactive). Besides, the NADPH fluorescence slope in assay [5] was -3.1e-05 (inactive). For the same compound, the slope in assay [6] is 0.00517 (inactive).

For `CCOC(=O)Cc1csc(/C(=N/O)C(N)=O)n1`, the cell count in assay [1] was determined as 638. Besides, the inhibition in assay [1] is 2.7% (inactive); in assay [3], -62.8% (inactive); in assay [7], 13.2% (inactive); in assay [8] it was 15.9% (inactive). The inhibition of aggregation in assay [2] was 0.1% (inactive). Further, the nuclei count in assay [2] stood at 126%; in assay [3], 108%. For the same compound, in assay [4], the fluorescence slope was -0.48 (inactive). Besides, the NADPH fluorescence slope in assay [5] was -9.9e-05 (inactive). The slope in assay [6] was 0.00629 (inactive).

`CCS(=O)(=O)c1nc2ccccc2n1Cc1ccccc1Cl`: the cell count in assay [1] was determined as 689. The inhibition is -1.1% (inactive) in assay [1], -31.4% (inactive) in assay [3], -0.827% (inactive) in assay [7] and 18.9% (inactive) in assay [8]. For the same compound, the inhibition of aggregation in assay [2] is -10.2% (inactive). The nuclei count in assay [2] came to 115%; in assay [3] it was 109%. For the same compound, in assay [4], the fluorescence slope is -0.542 (inactive). For the same compound, the NADPH fluorescence slope in assay [5] is -5.8e-06 (inactive). Further, the slope in assay [6] was 0.0072 (inactive).

As to `CN(C)CCCn1c(N)c(C#N)c2nc(C#N)c(C#N)nc21`, the cell count in assay [1] was 735. Moreover, the inhibition in assay [1] was -14.6% (inactive); in assay [3] it was -55.1% (inactive); in assay [7], 48.9% (inactive); in assay [8] it was 79.3% (active). Moreover, the inhibition of aggregation in assay [2] is 0% (inactive). For the same compound, the nuclei count in assay [2] came out at 128%; in assay [3], 106%. Besides, in assay [4], the fluorescence slope was -0.0856 (active). Moreover, in assay [5], the NADPH fluorescence slope was -1.8e-05 (inactive). Further, in assay [6], the slope is 0.00617 (inactive).

For the compound `Cc1cccc(-c2nnn(CC/C(N)=N/O)n2)c1`, the cell count in assay [1] came out at 321. For the same compound, the inhibition in assay [1] was -4.8% (inactive); in assay [3], 25.6% (inactive); in assay [7] it was 2.73% (inactive); in assay [8], -10.7% (inactive). Moreover, the inhibition of aggregation in assay [2] was -1.8% (inactive). The nuclei count worked out at 84.2% in assay [2] and 90.5% in assay [3]. The fluorescence slope in assay [4] was -0.496 (inactive). Further, the NADPH fluorescence slope in assay [5] was -2.1e-05 (inactive). The slope in assay [6] was 0.00549 (inactive).

On to `CCOC(=O)N1CCN(C(=O)c2n[nH]c(=O)c3ccccc23)CC1`, for which the cell count in assay [1] was found to be 515. The inhibition in assay [1] was -9.4% (inactive); in assay [3], -37.5% (inactive); in assay [7] it was -11.6% (inactive); in assay [8], -3.48% (inactive). Also, the inhibition of aggregation in assay [2] is -7.2% (inactive). Also, the results for the nuclei count in assay [2] and in assay [3] were 107% and 80.9%, respectively. Besides, in assay [4], the fluorescence slope was -0.591 (inactive). For the same compound, the NADPH fluorescence slope in assay [5] was -2.8e-05 (inactive). Also, the slope in assay [6] is 0.00361 (inactive).

For the compound `O=c1oc2ccccc2cc1NCc1ccccc1O`, the cell count in assay [1] was 644. Besides, the inhibition in assay [1] was 2.1% (inactive); in assay [3], -19.5% (inactive); in assay [7], -15.8% (inactive); in assay [8], -21.8% (inactive). The inhibition of aggregation in assay [2] is -25% (inactive). In addition, the values for the nuclei count in assay [2] and in assay [3] were 115% and 106%, respectively. For the same compound, in assay [4], the fluorescence slope is -0.594 (inactive). For the same compound, in assay [5], the NADPH fluorescence slope is -1.9e-05 (inactive). In addition, the slope in assay [6] was 0.00653 (inactive).

Consider `Cc1c(C(=O)N2CCCC2)sc(NC(=O)c2cccs2)c1C#N`, for which the cell count in assay [1] turned out to be 706. Besides, the inhibition in assay [1] is 17.1% (inactive); in assay [3], -67.6% (inactive); in assay [7], 14.8% (inactive); in assay [8], 12.4% (inactive). Besides, the inhibition of aggregation in assay [2] was 10.4% (inactive). The nuclei count in assay [2] turned out to be 86.7%; in assay [3] it was 130%. Besides, the fluorescence slope in assay [4] was -0.504 (inactive). For the same compound, the NADPH fluorescence slope in assay [5] is -8.5e-06 (inactive). In assay [6], the slope was 0.00564 (inactive).

As to `Cc1cc(C)c(NC(=O)Cn2cc3c(n2)CCCC3)c(C)c1`, in assay [1], the cell count came out at 738. For the same compound, the inhibition was -7.9% (inactive) in assay [1], -1.2% (inactive) in assay [3], 26.1% (inactive) in assay [7] and 11.6% (inactive) in assay [8]. For the same compound, the inhibition of aggregation in assay [2] is -4.1% (inactive). The figures for the nuclei count in assay [2] and in assay [3] were 76.3% and 110%, respectively. In addition, in assay [4], the fluorescence slope is -0.515 (inactive). In assay [5], the NADPH fluorescence slope was -2e-05 (inactive). Also, in assay [6], the slope is 0.00662 (inactive).

For the compound `Cc1csc(SCc2nc3sc4c(c3c(=O)[nH]2)CCC4)n1`, the cell count in assay [1] came to 562. The inhibition in assay [1] is 1.9% (inactive); in assay [3], -229% (inactive); in assay [7], 13% (inactive); in assay [8], 1.21% (inactive). For the same compound, the inhibition of aggregation in assay [2] was 0.1% (inactive). Further, the nuclei count in assay [2] turned out to be 116%; in assay [3], 171%. Moreover, in assay [4], the fluorescence slope was -0.553 (inactive). In addition, the NADPH fluorescence slope in assay [5] was -1.4e-05 (inactive). Moreover, the slope in assay [6] is 0.00536 (inactive).
